# Compound activity from PubChem BioAssay.
# In the library only some 8.7% were active in any assay of this set; here they are far more common.
# ALOX12 inh – inhibitors of human 12S-lipoxygenase ALOX12; P18054; purified 12hLO, xylenol orange hydroperoxide absorbance; Potency, µM (highest dose often 108 µM), for inactives: top-dose activity change, negative = inhibition, hits mostly inhibitors; actives 1.1% (n = 580,000); AID 1671190; also: % is scaled to controls: 0 for no effect and ±100 for the full control effect
# Target sequence (P18054 whole entry, looked up): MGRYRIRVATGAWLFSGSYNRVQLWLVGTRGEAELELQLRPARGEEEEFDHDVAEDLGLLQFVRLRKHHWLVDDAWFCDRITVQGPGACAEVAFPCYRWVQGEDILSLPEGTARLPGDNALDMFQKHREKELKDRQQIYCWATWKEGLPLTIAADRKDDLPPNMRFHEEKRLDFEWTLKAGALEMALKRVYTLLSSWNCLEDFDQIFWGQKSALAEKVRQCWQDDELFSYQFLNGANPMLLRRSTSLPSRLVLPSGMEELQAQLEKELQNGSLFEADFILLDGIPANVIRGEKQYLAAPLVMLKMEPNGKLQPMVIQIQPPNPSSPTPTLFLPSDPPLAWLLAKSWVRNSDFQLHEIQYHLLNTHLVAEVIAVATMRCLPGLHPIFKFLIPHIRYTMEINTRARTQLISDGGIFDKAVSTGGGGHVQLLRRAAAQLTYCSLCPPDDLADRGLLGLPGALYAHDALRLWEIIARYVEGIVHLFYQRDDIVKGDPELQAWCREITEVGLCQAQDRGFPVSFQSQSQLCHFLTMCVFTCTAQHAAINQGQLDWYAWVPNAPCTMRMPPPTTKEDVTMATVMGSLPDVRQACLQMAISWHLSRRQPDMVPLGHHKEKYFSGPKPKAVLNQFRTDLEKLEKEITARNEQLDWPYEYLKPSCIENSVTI
#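 Purified human 12hLO at 150 nM in 25 mM Hepes, 0.01% Triton X-100, pH 7.0, preincubated 15 min at room temperature with compound. Reaction started with 40 uM arachidonic acid, 30 min at room temperature. Hydroperoxide measured by Fe-xylenol orange, 573/405 nm absorbance ratio.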
# BAZ2B block – BAZ2B (human) inhibition. AID 504333. AlphaScreen BAZ2B-H3K14Ac peptide displacement. Potency, µM (series often up to 114 µM), without a hit: top-dose activity change, negative = inhibition, hits mostly inhibitors. Q9UIF8. actives 4.4% (n = 360,000); also: % is scaled to controls: 0 for no effect and ±100 for the full control effect; nearly all actives have a fitted effect of over 60% in size
#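 Complex of BAZ2B and biotin-H3K14Ac (50 nM apiece) forms over 30 min at RT, then faces library compounds up to 110 uM for another 30 min; AlphaScreen beads added, 20 min dark incubation, luminescence read.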
# HP1b chromo inh – inhibitors of HP1-beta chromodomain binding to methylated histone tails; AlphaScreen HP1-beta / biotin-H3K9me3 peptide binding; Potency, µM (series often up to 114 µM), for the others: at the highest dose activity change, negative = inhibition, usual class: inhibitors; actives 0.56% (n = 390,000); AID 540317; also: nearly all actives have a fitted effect of over 70% in size
#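 AlphaScreen: HP1-beta (50 nM) preformed 30 min with biotin-H3(1-18)K9me3 peptide (50 nM) in PBS pH 7.4, 0.01% Tween-20. Compound added for 30 min at RT, then streptavidin donor/nickel chelate acceptor beads (10 ug/mL) for 30 min.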
# Sfp PPTase inh – inhibitors of Bacillus subtilis Sfp phosphopantetheinyl transferase | AID 1490 | Biochemical Sfp PPTase activity, qHTS | Potency, µM, for inactives: largest response in the series, negative = inhibition, hits mostly inhibitors | actives 3.5% (n = 310,000);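 also: the enzyme is Sfp with the accession as filed and its product quenches rhodamine fluorescence; 0% = enzyme reaction without inhibitor and -100% = no enzyme wells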
#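 Fluorescence-quenching assay: 15 nM Sfp-PPTase preincubated 15 min at room temperature with compound, then 5 uM rhodamine-CoA and 12.5 uM BHQ-2-labelled YbbR peptide added. Fluorescence (ex 525/em 598 nm) read at start and after 30 min; difference gives rate.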
# JMJD2A Tudor inh – inhibitors of human JMJD2A Tudor domain. O75164. AlphaScreen JMJD2A-Tudor / H3K4me3 peptide binding. Potency, µM (highest dose often 114 µM), for inactives: top-dose activity change, negative = inhibition, most hits filed as inhibitors. actives 4.4% (n = 390,000); also: % is scaled to controls: 0 for no effect and ±100 for the full control effect; nearly all actives have a fitted effect of over 50% in size
# G9a inh – G9a (human) methyltransferase inhibition. Q96KQ7. G9a H3K9 monomethylation, AlphaScreen, 2 h. Potency, µM (series often up to 102 µM), inactives show top-dose activity, negative = inhibition, most hits filed as inhibitors. actives 8.8% (n = 350,000); also: % is scaled to controls: 0 for no effect and ±100 for the full control effect; nearly all actives have a fitted effect of over 75% in size
#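 Chemiluminescent proximity detection of H3K9 monomethylation, read after 10 min bead incubation in the dark. Reaction: 20 nM G9a, 500 nM biotin-H3K9 peptide, 20 uM SAM cofactor, 2 h, room temperature, following 15 min enzyme-compound preincubation.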
# Numbers without * were called inactive; ? = inconclusive; nt = no result given; ! = not active in a repeat; [ ] = dose if it differs, or a comment. Calls follow the shape of the dose curve; as a rule, active = well fitted curve in the direction sought with a large enough effect; inconclusive = small, poorly fitted or top-dose-only effect, or another doubt; inactive = no such curve, though single readings can be large; an effect the other way counts as inactive or inconclusive. Potency is read from the fitted curve at half-maximal effect.
SMILES,ALOX12 inh,BAZ2B block,HP1b chromo inh,Sfp PPTase inh,JMJD2A Tudor inh,G9a inh
COC(=O)c1c(NC(=O)c2cccc(N3C(=O)CCC3=O)c2)sc2c1CCN(C(C)=O)C2,-1%,-27%,1%,4%,-34%,79µM*
COc1ccccc1N1CCN(C(=O)C(C)Sc2nc(Cl)nc3nc[nH]c23)CC1 (centres undefined),-3%,nt,nt,nt,nt,nt
Cc1ccc(NNC2CC(=O)N(c3cccc(Cl)c3)C2=O)cc1 (centres undefined),20µM*,?,35%,-3%,-33%,10µM*
CN(C)S(=O)(=O)c1cccc(NC(=S)NCCCn2ccnc2)c1,0%,79µM*,14%,2%,-4%[57.1 µM],-1%
Cc1ccccc1C(=O)N1CCC(Cc2nc(-c3ccccc3)no2)CC1,37%,nt,nt,nt,nt,nt
Cc1ccc(C)c(NC(=O)CN2CCN(S(=O)(=O)c3cccs3)CC2)c1,-1%,nt,nt,nt,nt,nt
CCn1c(C2CCCN(C(=O)Cc3c[nH]c(=O)n(C)c3=O)C2)nn(C)c1=O (centres undefined),13%,nt,nt,nt,nt,nt
CC(C)(O)CCc1cccc(C(=O)N2CCN(CC3CCCC3)CC2)c1,8%,nt,nt,nt,nt,nt
Cc1nc2cc(NC(=O)c3ccc(C)c(F)c3)ccc2o1,0%,nt,nt,nt,nt,nt
CCn1cc(C(=O)O)c(=O)c2cnc(N3CCN(C(=S)Nc4ccc(F)cc4)CC3)nc21,-2%,-3%,33%,-13%,-5%,26%
CCOC(=O)Cc1nnc(NC(=O)C(CC)Sc2nncn2C)s1 (centres undefined),-19%,?,24%,6%,-14%,9%[59 µM]
COc1ccc(-c2cc(C(=O)N3CCN(c4ccccc4)CC3)c3ccccc3n2)cc1,-11%,-38%,6%,8%,-29%,40µM*
Cc1ccc(-c2[nH][nH]c(=O)c(=O)c2N=Nc2ccccc2)cc1,-11%,-30%,?,13%,-14%[11.4 µM],45µM*
CCN(CCC(=O)Nc1cc(OC)cc(OC)c1)Cc1ccccc1,-19%,10%,30%,45µM*,-11%[57.1 µM],45µM*
CC1Cc2cccc3c(O)c(C(=O)c4nn[nH]n4)c(=O)n1c23 (centres undefined),-7%,?,61%,-32%,?,8.9µM*
Cc1cccc(OCCc2noc(C3CCCCN3Cc3cccnc3)n2)c1 (centres undefined),36%,nt,nt,nt,nt,nt
COC(=O)C1=CN(Cc2ccc(F)cc2)C=C(C(=O)OC)C1c1ccccc1OCc1ccccc1,-33%,nt,nt,nt,nt,nt
Cc1cccc(-n2c3c(cc(C#N)c2=O)C(=O)CC(c2ccccc2)C3)c1C (centres undefined),-8%,nt,nt,nt,nt,nt
O=[N+]([O-])c1ccc(N2CCN(S(=O)(=O)c3ccccc3)CC2)cc1NCCN1CCOCC1,0%,-31%,-3%,-24%,-33%,20µM*
COc1cccc(Oc2cc(NN3CCCCC3)c([N+](=O)[O-])cc2[N+](=O)[O-])c1OC,?,8.9µM*,-27%,2%,?,40µM*
Cc1nc(SC(C(N)=O)c2ccccc2)c(C#N)c(C)c1C (centres undefined),107%,3%,42%,0%,1%,-15%
Cc1cccc(OCC(=O)c2ccc3c(c2)N(C(C)C(=O)NCC2CCCO2)C(=O)CO3)c1C (centres undefined),34%,nt,nt,nt,nt,nt
O=C(OCCN1CCOCC1)c1ccc(OCCN2CCOCC2)cc1,?,-37%,16%,1%,?,50µM*
CC(C)NC(=O)c1onc(CSc2nc3ccccc3[nH]2)c1C(=O)NC(C)C,-15%,-30%,-7%,11%,-29%,50µM*
CC1(C)C2CCC(C2)C1(C)NC(=O)CN1CCOCC1 (centres undefined),?,50µM*,?,-11%,32µM*,10µM*
SMILES,ALOX12 inh,BAZ2B block,HP1b chromo inh,Sfp PPTase inh,JMJD2A Tudor inh,G9a inh
O=C(NCC(c1cccs1)N1CCOCC1)c1cc([N+](=O)[O-])ccc1Cl (centres undefined),-6%,9%,28%,-6%,-5%,45µM*
CC(=O)Nc1cccc(-c2csc(Nc3ncccn3)n2)c1,2%,-12%,nt,-27%,nt,16µM*
CCN(CC(=O)Nc1c(C(=O)OC)[nH]c2ccc(C)cc12)c1ccc2c(c1)OCO2,0%,40µM*,-7%,45µM*,45µM*,35µM*
CC1CCC(NC(=O)c2cncc(Br)c2)CC1 (centres undefined),11%,nt,nt,nt,nt,nt
CCN(CC)c1ccc(-n2c(C)cc(C=O)c2C)cc1,?,?,?,-13%,-7%[11.4 µM],45µM*
Cn1c(COc2ccc(Br)cc2)nnc1SC1CCc2ccccc2C1=O (centres undefined),-13%,?,14%,50µM*,?,?
COCC1CN(Cc2cccc(C(F)(F)F)c2)CC12CCNCC2 (centres undefined),8%,nt,nt,nt,nt,nt
CC1CN(Cc2csc(-c3ccc(Cl)cc3)n2)CC(C)O1 (centres undefined),-20%,50µM*,?,-31%,10µM*,40µM*
Cc1ccc(C)c(NC(=O)CCn2nc(C)cc2C)c1,0%,5%,15%,16%,-5%,-4%[12.7 µM]
CCn1c(C2CCCN(C(=O)Nc3ccc4c(c3)OCCO4)C2)nn(C)c1=O (centres undefined),-10%,nt,nt,nt,nt,nt
COC(=O)c1cccc(NC(=O)COC(=O)CSc2nc(C)cc(C)n2)c1,0%,-3%,26%,3%,-21%,0%[59 µM]
C/C(=N\OCc1nc2ccccc2c(=O)n1/N=C/c1cc([N+](=O)[O-])ccc1O)c1ccccc1,8%,-38%,-5%,2%,-29%,40µM*
C[C@@](N)(C(=O)O)c1ccc(C(=O)O)cc1,?,nt,nt,50µM*!,nt,27%[59 µM]
CCn1c(-c2ccccc2O)n[nH]c1=S,-20%,-32%,29%,?,4µM*,14µM*
O=C(CCS(=O)(=O)c1cc2c3c(c1)CCN3C(=O)CC2)Nc1cccc(Br)c1,45µM*,2%,17%,nt,79µM*,?
COc1ccccc1NC(=O)C1=C(C)NC(=O)NC1c1ccccc1[N+](=O)[O-] (centres undefined),-15%,nt,-10%,3.5µM*,-27%,13µM*
Cc1ccc(NC2c3ccccc3C(=O)N2c2cccnc2)cc1 (centres undefined),27%,-18%,-7%,18%,-15%,-6%
O=C(NC(=S)Nc1ccccc1)c1ccc(Br)o1,-17%,-30%,-4%,3%,-10%,?
O=C(/N=C1\NC(=O)C(F)(C(F)(F)F)S1)NC1CCCCC1 (centres undefined),10µM*,-28%,?,13µM*,50µM*,3.2µM*
CCOC(=O)C1CCN(C(=O)COc2ccc(S(=O)(=O)NC(C)C)cc2)CC1,1%,-7%,22%,11%,-4%,15%[59 µM]
O=C(COC(=O)c1ccc(Cl)nc1)Nc1nnc(-c2ccccc2)o1,-19%,50µM*,16%,nt,79µM*,-7%
CC1CCC2C(C1)c1sc(=O)[nH]c1SC2(C)C (centres undefined),-26%,?,0%,8%,?,50µM*
CC(=O)NCC(=O)N1CCCC2(CN[S+](=O)([O-])c3cccnc3O2)C1 (centres undefined),2%[6.33 µM],nt,nt,nt,nt,nt
COc1ccc(N2CCN(C(=O)c3ccc4[nH]c(C)c(C)c4c3)CC2)cc1,11%,40µM*,31%,1%,-5%,18%[12.7 µM]
O=C(Nc1ccccc1F)c1ccc(CN2CCN(c3ccccc3)CC2)cc1,1%,-39%,-2%,20%,?,79µM*
